As usually defined, the AC50 is the concentration at which the activity in the assay is half-maximal.

Assay [1] is described as follows: ATG_NFI_CIS: Attagene CIS-FACTORIAL HepG2 Assay for human Nuclear Factor I (NFI) (AID 2282989). Particulars: HepG2 cis-regulatory reporter, NFI response element transcription; actives raise or lower the signal. Summed up:
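HepG2, transient MRTU, 24 h exposure; RNA→cDNA→PCR→FAM label→HpaI→CE fluorescence. Bidirectional fit, DMSO = baseline.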

Assay [2] concerns the target Myc proto-oncogene protein (Homo sapiens) (UniProt P01106). Description: ATG_Myc_CIS: Attagene CIS-FACTORIAL HepG2 Assay for human Myelocytomatosis (Myc) Proto-Oncogene Transcription Factor (AID 2282990). The note with it: HepG2, Attagene cis-reporter transcription factor activity; actives raise or lower the signal. Summed up: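 HepG2, transient MRTU transfection (cis promoters, endogenous TFs); 24 h dosing; TriZol RNA → oligo(dT) RT → PCR → 6-FAM primer extension → HpaI cut → CE. Bidirectional fit vs DMSO.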

The nature of assay [3]: ATG_NF_kB_CIS: Attagene CIS-FACTORIAL HepG2 Assay for human Nuclear Factor Kappa B (NF-kB) (AID 2282991). Particulars: HepG2 Attagene cis-factorial NF-kB reporter mRNA; actives raise or lower the signal. Put shortly:
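Fluorescence of labelled RT-PCR products separated by capillary electrophoresis gives reporter mRNA levels from transfected HepG2 cells exposed 24 h; values are fitted in both directions relative to DMSO.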

Assay [4] is described as follows: ATG_NRF2_ARE_CIS: Attagene CIS-FACTORIAL HepG2 Assay for human Nuclear Factor Erythroid 2 Related Factor 2 (NFR2) response to Antioxidant Response Elements (ARE) (AID 2282992). Particulars: HepG2 Attagene ARE/NRF2 reporter, transcription factor activity; actives raise or lower the signal. Put shortly:
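Fluorescence intensity of reporter-specific cDNA fragments, separated by capillary electrophoresis, reflects mRNA induction in transfected HepG2 cells at 24 h. Activity is fitted bidirectionally, DMSO serving as baseline.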

Assay [5] is described as follows: ATG_Oct_MLP_CIS: Attagene CIS-FACTORIAL HepG2 Assay for human Octamer-Binding Transcription Factor (Oct) (AID 2282993). The note with it: HepG2 Attagene cis-factorial Oct reporter, mRNA; actives raise or lower the signal. Summed up: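 Multiplexed cis-reporter assay in human liver HepG2 cells, 24 h incubation. Reporter RNA amplified and labelled, then resolved by capillary electrophoresis; DMSO serves as negative control and baseline.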

The target of assay [6] is Cellular tumor antigen p53 (Homo sapiens) (UniProt P04637). Description: ATG_p53_CIS: Attagene CIS-FACTORIAL HepG2 Assay for human p53 Transcription Factor (AID 2282994). The note with it: HepG2 p53 cis-element reporter, Attagene mRNA; actives raise or lower the signal. Put shortly:
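Transiently transfected HepG2 (multiple cis reporter transcription units); exposure 24 h; reporter RNA via RT-PCR, 6-FAM extension, 2 h HpaI digest at 37 C, CE detection; DMSO baseline.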

The nature of assay [7]: BSK_3C_TissueFactor: BioMAP Diversity Plus: 3C Assay for Tissue Factor Biomarker Activity (AID 2282997). Particulars: BioMAP 3C HUVEC, tissue factor biomarker readout; actives raise or lower the signal. Summed up:
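Cells used were primary human umbilical vein endothelial cells. They were dosed with chemical, and after 24 h Tissue Factor was quantified by ELISA. Curves were fitted bidirectionally with DMSO as baseline.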

Assay [8] in a line: BSK_3C_VCAM1: BioMAP Diversity Plus: 3C Assay for Vascular cell adhesion molecule 1 (VCAM1) Biomarker Activity (AID 2282999). Particulars: BioMAP 3C HUVEC, VCAM1 ELISA, cytokine-stimulated; actives raise or lower the signal. Summed up: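 Activity fitted in both directions relative to DMSO, with ELISA measurement of the surface marker on primary HUVEC (3C) at 24 h post-treatment; parallel SRB staining (0.1% SRB, TCA-fixed, 560 nm) flagged overt cytotoxicity.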

Assay [9] is described as follows: BSK_3C_uPAR: BioMAP Diversity Plus: 3C Assay for Urokinase-type plasminogen activator receptor (uPAR) Biomarker Activity (AID 2282998). The note with it: BioMAP 3C HUVEC, uPAR biomarker ELISA; actives raise or lower the signal. Put shortly:
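Dose primary human umbilical vein endothelial cells, incubate 24 h, measure cell-surface uPAR by ELISA, then fit the signal in both directions against the DMSO negative control.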
(In general: ELISA stands for enzyme-linked immunosorbent assay.)

The nature of assay [10]: BSK_4H_Eotaxin3: BioMAP Diversity Plus: 4H Assay for Eotaxin 3 Biomarker Activity (AID 2283000).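 For outcome: CCL26 protein level quantified by ELISA in parallel with SRB cytotoxicity check.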 Particulars: primary human endothelial cells (HUVEC); actives raise or lower the signal. Put shortly:
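Endothelial primary cells (human umbilical vein) exposed to compound for 24 h. ELISA detection of Eotaxin-3.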

SMILES strings stand for the structures. “And” between values parts separate entries of the source, which are not always exact repeats. Equal entries are not always repeated. More than one record can exist for a structure, and the calls need not agree. The source made the active and inactive calls. Rule for the calls: active = hit-call score of the fitted dose curve at least 0.9, where 1 is the maximum; inactive = score below 0.9.

Chain of Myc proto-oncogene protein (Homo sapiens) (P01106 whole entry, looked up): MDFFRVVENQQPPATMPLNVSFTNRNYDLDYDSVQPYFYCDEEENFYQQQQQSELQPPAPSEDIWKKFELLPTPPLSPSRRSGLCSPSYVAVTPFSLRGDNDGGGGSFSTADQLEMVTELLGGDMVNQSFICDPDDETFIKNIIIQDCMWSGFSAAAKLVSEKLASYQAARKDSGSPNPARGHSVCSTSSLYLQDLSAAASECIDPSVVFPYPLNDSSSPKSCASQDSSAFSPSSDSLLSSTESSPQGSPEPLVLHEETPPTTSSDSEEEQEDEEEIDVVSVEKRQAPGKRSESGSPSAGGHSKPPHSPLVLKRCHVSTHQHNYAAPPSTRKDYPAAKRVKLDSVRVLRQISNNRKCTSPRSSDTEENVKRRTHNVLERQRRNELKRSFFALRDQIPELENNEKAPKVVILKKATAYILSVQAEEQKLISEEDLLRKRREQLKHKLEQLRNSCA
Chain of Cellular tumor antigen p53 (Homo sapiens) (P04637 whole entry, looked up): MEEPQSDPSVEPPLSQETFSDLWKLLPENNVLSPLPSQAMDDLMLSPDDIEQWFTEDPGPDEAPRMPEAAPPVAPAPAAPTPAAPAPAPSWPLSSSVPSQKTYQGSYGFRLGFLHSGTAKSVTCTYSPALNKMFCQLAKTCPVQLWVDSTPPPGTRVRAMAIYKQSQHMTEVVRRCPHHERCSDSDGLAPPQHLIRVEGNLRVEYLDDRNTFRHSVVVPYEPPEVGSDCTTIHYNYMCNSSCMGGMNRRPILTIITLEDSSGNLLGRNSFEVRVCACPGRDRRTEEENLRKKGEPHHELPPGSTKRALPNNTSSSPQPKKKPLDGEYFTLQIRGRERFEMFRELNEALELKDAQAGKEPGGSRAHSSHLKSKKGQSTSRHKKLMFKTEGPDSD

On to `Oc1ccc2ccccc2c1`, for which the compound was classed as inactive in assay [1], in assay [2], in assay [3], in assay [5], in [6] and in assay [7]. The outcome in assay [8] was inactive. The AC50 was 15.5 µM (active) and 5.76 µM (active) in assay [4]; 180 µM (active) in assay [6].

For the compound `NCc1cccc(C2CCN(C(=O)c3ccc(C#Cc4ccccc4F)o3)CC2)c1`, the call in [1], in assay [2] and in assay [6] was inactive. Besides, the concentration at half-maximal activity (AC50) in assay [3] was 18.3 µM (active); in assay [4], 1.76 µM (active); in [5], 15.5 µM (active); in [7], 15.6 µM (active); in assay [9], 7.38 µM (active); in assay [8], 15.8 µM (active). Further, in [10], the AC50 is 15.8 µM (active).

In the case of `CCCCOC(=O)c1ccc(O)cc1`, the half-maximal activity concentration (AC50) in [1] was 100 µM (active); in [2], 100 µM (active); in [4] it was 100 µM (active) and 26.2 µM (active); in assay [5], 116 µM (active); in assay [7], 7.85 µM (active). The outcome in [1], in assay [2], in [4], in assay [5], in assay [6] and in assay [9] was inactive. Further, the outcome in assay [8] was inactive.

In the case of `Cc1cc(F)ccc1-c1cc(N2CC[C@@H](O)[C@H]2CO)ncc1N(C)C(=O)C(C)(C)c1cc(C(F)(F)F)cc(C(F)(F)F)c1`, the result in assay [1], in assay [2], in assay [3], in assay [4], in [5] and in assay [6] was inactive. For the same compound, the AC50 is 12.4 µM (active) in assay [7], 9.24 µM (active) in assay [9] and 11.8 µM (active) in [8].

Take `COc1cc(C(=O)NC2CCN(C)CC2)ccc1Nc1ncc2c(n1)N(C1CCCC1)CC(F)(F)C(=O)N2C`: the AC50 is 0.709 µM (active) in [1]; 1.07 µM (active) in [5]; 1.94 µM (active) in [6]; 5.9 µM (active) in assay [7]; 22.7 µM (active) in assay [9]; 19.1 µM (active) in [8]. The compound was classed as inactive in assay [2], in assay [3] and in assay [4].

As to `CCCCOC(=O)CC(CC(=O)OCCCC)(OC(C)=O)C(=O)OCCCC`, the compound was called inactive in assay [1], in [2], in assay [3], in assay [4], in assay [5] and in assay [6]. Besides, the outcome in [7], in assay [9] and in [8] was inactive.

As for `O=C=NCCCCCCN=C=O`, the call in [1], in assay [2], in assay [3], in [4], in assay [5] and in [6] was inactive. The result in assay [7], in assay [9] and in assay [8] was inactive.

Regarding `O=CCCCC=O`, the result in assay [1], in assay [2], in assay [3], in assay [4], in assay [5] and in assay [6] was inactive. The concentration at half-maximal activity (AC50) was 73.1 µM (active) in assay [3]; 169 µM (active) in assay [4]; 30.3 µM (active) in assay [7]; 33.3 µM (active) in assay [9]; 31.6 µM (active) in assay [8]; 31.4 µM (active) in assay [10].

As to `O=C1c2ccccc2C(=O)N1CCc1noc(-c2ccc(CN3CCCCCC3)s2)n1`, the call in assay [1], in [2], in assay [3], in assay [5], in assay [6] and in assay [7] was inactive. The result in assay [9] and in assay [8] was inactive. In addition, in [4], the AC50 was 23.1 µM (active).

On to `CCCCCCCCCCCO`, for which the call in assay [1], in assay [2], in assay [3], in assay [4], in [5] and in assay [6] was inactive. The figures for the AC50 in assay [7], in assay [9] and in [8] were 36.4 µM (active), 34.2 µM (active) and 36.3 µM (active), respectively.

`CCCCCCCC[Si](OCC)(OCC)OCC`: the AC50 in assay [1] is 155 µM (active); in assay [6] it was 78.4 µM (active); in assay [8], 18.9 µM (active). For the same compound, the compound was classed as inactive in assay [1], in assay [2], in assay [3], in assay [5], in assay [6] and in assay [7].

Regarding `OCCO`, the result in [1], in assay [2], in [3], in assay [4], in [5] and in [6] was inactive. Further, the result in [7], in [9], in [8] and in assay [10] was inactive.

Turning to `O=c1[nH]sc2ccccc12`, the half-maximal activity concentration (AC50) in assay [1] is 45.9 µM (active); in assay [4], 6.26 µM (active); in [6] it was 42.6 µM (active); in [7], 8.49 µM (active); in assay [9], 15 µM (active); in assay [8], 8.74 µM (active). Moreover, the compound was called inactive in assay [2], in assay [3] and in assay [5].

Take `O=C(Nc1ccc(Cl)cc1)Nc1ccc(Cl)c(Cl)c1`: the result in [1], in assay [2], in [3], in assay [6] and in [7] was inactive. Also, the AC50 in [4] is 6.66 µM (active); in assay [5], 5.12 µM (active); in assay [9] it was 1.89 µM (active); in assay [8], 3.5 µM (active).

Turning to `COCC(C)OCC(C)OCC(C)O` (stereo unspecified), the result in assay [1], in [2], in [3], in assay [4], in assay [5] and in [6] was inactive. Further, the outcome in assay [7], in [9] and in [8] was inactive.

With `Cc1occc1C(=O)Nc1ccc(C(=O)N2CCC(F)(F)/C(=C\C(=O)N3CCC(N4CCCCC4)CC3)c3ccccc32)cc1`, the outcome in [1], in [6], in assay [7], in [9] and in assay [8] was inactive. Also, the AC50 in [2] is 58.3 µM (active); in assay [3], 18.5 µM (active); in assay [4], 22 µM (active); in assay [5] it was 49.6 µM (active).

Take `CC/C(=C(/CC)c1ccc(O)cc1)c1ccc(O)cc1`: the half-maximal activity concentration (AC50) in assay [1] is 13.9 µM (active); in assay [2], 18.6 µM (active); in [4], 12.7 µM (active) [middle of 4 runs]; in assay [5] it was 16.7 µM (active) and 11.1 µM (active) and 16.6 µM (active); in assay [6], 11.1 µM (active); in assay [7], 27.1 µM (active). For the same compound, the figures for the AC50 in [9], in assay [8] and in assay [10] were 16.6 µM (active), 32.5 µM (active) and 27.6 µM (active), respectively. Also, the call in assay [1], in assay [2], in [4], in [5] and in [6] was inactive.

The values are drawn from PubChem BioAssay (EPA / NIEHS).
